# Six1-Eya2 inh = inhibitors of human Six1/Eya2 interaction; activity change, % (concentration not given with the values); Q15475+O00167; AlphaScreen GST-Six1/His-Eya2 binding, biochemical; stronger effect = lower value; 360,000 tested, 0.56% active; in the data active means activity change below about -65%; inconclusive means mostly about -30% to -63%
# Target sequence (O00167 whole entry, looked up): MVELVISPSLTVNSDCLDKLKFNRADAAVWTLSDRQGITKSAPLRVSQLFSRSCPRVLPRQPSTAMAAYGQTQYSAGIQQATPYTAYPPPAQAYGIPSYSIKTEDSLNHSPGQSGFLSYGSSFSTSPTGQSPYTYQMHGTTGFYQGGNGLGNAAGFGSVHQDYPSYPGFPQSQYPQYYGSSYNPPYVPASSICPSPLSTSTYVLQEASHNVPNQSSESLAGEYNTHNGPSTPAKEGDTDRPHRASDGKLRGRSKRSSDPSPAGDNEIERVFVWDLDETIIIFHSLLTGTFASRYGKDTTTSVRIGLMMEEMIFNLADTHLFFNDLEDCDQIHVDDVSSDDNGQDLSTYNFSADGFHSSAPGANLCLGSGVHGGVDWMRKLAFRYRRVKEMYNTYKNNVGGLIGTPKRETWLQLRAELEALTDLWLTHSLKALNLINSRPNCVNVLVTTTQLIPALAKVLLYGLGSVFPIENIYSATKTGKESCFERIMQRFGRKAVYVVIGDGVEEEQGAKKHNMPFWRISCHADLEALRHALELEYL
# Target sequence (Q15475 whole entry, looked up): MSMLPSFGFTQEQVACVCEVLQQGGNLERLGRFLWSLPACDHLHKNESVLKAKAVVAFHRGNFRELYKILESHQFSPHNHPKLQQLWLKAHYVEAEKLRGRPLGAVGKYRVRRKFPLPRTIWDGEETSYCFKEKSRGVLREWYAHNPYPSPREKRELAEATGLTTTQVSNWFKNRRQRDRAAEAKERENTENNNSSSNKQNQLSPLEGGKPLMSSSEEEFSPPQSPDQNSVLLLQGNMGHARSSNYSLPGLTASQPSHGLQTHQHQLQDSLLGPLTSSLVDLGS
#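 AlphaScreen luminescence read after one hour at 37 °C in darkness. Pin-transferred compounds met GST-Six1 and His-Eya2 protein (5X stock 250 nM/500 nM) plus glutathione donor and Ni-chelate acceptor beads (5X, 50 ug/mL).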
# IL-1B inflam inh = inflammasome signaling inhibition, IL-1 beta readout | THP-1 LPS/ATP IL-1B secretion, AlphaLISA, 16 h; stronger effect = lower value | activity change, % at 57.5 µM | 360,000 tested, 4.7% active | AID 743279; in the data active means activity change below about -50%; inconclusive means mostly about -30% to -49%
#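 Secreted IL-1B measured by AlphaLISA bead assay after 16 h compound exposure of THP-1 cells; compounds (final up to 57.5 uM) added 1 h before LPS (250 ng/mL) and ATP (1.25 mM) stimulation; lower signal means less secretion.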
# TDP1 cell CPT = growth inhibition of DT40 Tdp1-/-;hTDP1 cells with camptothecin (screen for TDP1 inhibitors) | chicken DT40 Tdp1-/-;hTDP1 cells + 20 nM CPT, ATP luminescence, 48 h | Potency, µM (titrated, usually from 46.2 µM), for inactives: at the top dose activity change, negative = growth inhibition, usual class: inhibitors | 420,000 tested, 12% active; further: potency means the concentration at half of the fitted maximal effect; nearly all actives have a fitted effect of over 55% in size
#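 Chicken DT40 Tdp1-/- cells complemented with human TDP1, 400 cells/well, exposed to compounds plus 20 nM camptothecin for at least 48 h at 37 C; viability read as ATP content by CellTiter-Glo luminescence.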
# TDP1 block = TDP1 (human) enzyme inhibition. Q9NUW8. recombinant TDP1, AlphaScreen DNA substrate cleavage. Potency, µM (top dose mostly 130 µM), for inactives: top-dose activity change, negative = inhibition, hits mostly inhibitors. 350,000 tested, 0.28% active. AID 485290; further: potency means the concentration at half of the fitted maximal effect; nearly all actives have a fitted effect of over 40% in size
#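 Here, a 5' biotin and 3' phosphotyrosine-FITC DNA oligonucleotide reports Tdp1 activity: intact substrate bridges AlphaScreen beads, while cleavage leaves a 3' phosphate and drops signal. All incubations at room temperature.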
# TDP1 cell noCPT = qHTS for Inhibitors of human tyrosyl-DNA phosphodiesterase 1 (TDP1): qHTS in cells in absence of CPT | Potency, µM (titrated, usually from 46.2 µM), without a hit: top-dose activity change, negative = growth inhibition, hits mostly inhibitors | 420,000 tested, 15% active | AID 686978, 2013 | DT40 Tdp1-/- hTDP1 cells, no CPT, ATP luminescence, 48 h; further: potency means the concentration at half of the fitted maximal effect; nearly all actives have a fitted effect of over 55% in size
#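 Growth of hTDP1-complemented DT40 Tdp1-knockout cells is measured by ATP luminescence after at least 48 hr compound exposure at 37 °C, with DMSO substituting for the 20 nM CPT used in the parallel screen.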
# CtBP-E1A inh = blocks the CtBP interaction with E1A; AlphaScreen GST-E1A/His-CtBP binding, 1536-well; stronger effect = lower value; activity change, % (no concentration beside the values); 340,000 tested, 0.49% active; AID 651724; in the data active means activity change below about -65%; inconclusive means mostly about -30% to -63%
#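 Homogeneous bead-based format: GST-tagged E1A captured on glutathione donor beads, His-tagged CtBP on nickel acceptor beads; compounds precede bead addition by 2 h at 37 °C.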
# An asterisk follows results filed as active; ? = inconclusive; . = not tested or not shown; ! = not confirmed by another sample; [ ] = dose if it differs, or a comment. This is a sample that favours compounds with a hit; in the whole collection about 18% have one here. Unless noted, the call rests on the fitted dose curve; in most records, active means well fitted curve in the direction sought with a large enough effect; inconclusive means small, poorly fitted or top-dose-only effect, or another doubt; inactive means no such curve, though single readings can be large; an effect the other way counts as inactive or inconclusive. On the % scale 0 is the no-effect control and ±100 the full control effect.
SMILES,Six1-Eya2 inh,IL-1B inflam inh,TDP1 cell CPT,TDP1 block,TDP1 cell noCPT,CtBP-E1A inh
CC(C)C(=O)Nc1ccc(S(=O)(=O)N2CC3CC(C2)c2cccc(=O)n2C3)cc1 (centres undefined),-5.4,0.1,-4.7%,4.8%,-16.6%,.
COc1ccc(NC(=O)C2Cc3c(-c4cccc(C(C)=O)c4)ccnc3O2)cc1OC (centres undefined),-17.2,3.6,3.26µM*,.,4.11µM*,-5.8
CC[C@@]1([C@@H]2O[C@@H]([C@H]3O[C@@](O)(CO)[C@H](C)C[C@@H]3C)C[C@@H]2C)CC[C@H]([C@]2(C)CC[C@]3(C[C@H](O)[C@@H](C)[C@@H]([C@@H](C)[C@@H](OC)[C@H](C)C(=O)O)O3)O2)O1 (stereo in doubt),.,.,0.231µM*,.,0.206µM*,.
CNc1ccc2oc(C[C@@H]3OC4(CC[C@@H]3C)O[C@H](C(C)C(=O)c3ccc[nH]3)[C@H](C)C[C@H]4C)nc2c1C(=O)O (some centres undefined),.,.,.,22.4%,.,.
Cc1ccc(C(=O)Nc2nc3ccccc3[nH]2)cc1,-3.1,32.2,?,-14.2%,18.4µM*,-6.3
COc1ccccc1N1C(=O)NC(=O)/C(=C\c2cnn(-c3ccccc3)c2)C1=O,19.4,-89.7*,?,-5.5%,?,4.0
CC1=C(N2CC2)C(=O)C(CO)=C(N2CC2)C1=O,-3.0,-99.4*,0.0259µM*,.,0.0291µM*,3.7
O=[N+]([O-])c1ccc(CN2CC=C(c3ccccc3)CC2)cc1,-13.3,-13.4,-12.4%,14.8%,?,-10.2
Cc1ccc(S(=O)(=O)N2CCCCC2)cc1NC(=O)CN1CC=C(c2ccccc2)CC1,-11.4,?,8.2µM*,5.3%,5.17µM*,-3.7
COc1cccc(CN2CCN(C(=O)COc3ccc4ccccc4c3)CC2)c1,-14.5,5.2,?,2.1%,?,-14.3
Cc1cc(N(CCCl)CCCl)ccc1C=NNC(=O)c1cccnc1,-16.6,0.4,10.3µM*,.,?,0.0
CCC(C)C(=O)c1c(O)c(C)c2oc3c(C)c(O)c(C(=O)C(C)CC)c(O)c3c2c1O (centres undefined),.,.,?,14.0%[56.1 µM],?,.
CC(C)C/C(=N/O)c1cn(C)c2ccccc12,-7.6,10.8,-7.1%,0.0%,-4.9%,0.4
C[C@]12CCC3C(CC[C@H]4C[C@@H](O)CC[C@]34C)C1CC[C@@]2(O)C(F)(F)F (some centres undefined),.,.,.,0.7%,.,.
CCC1COC(Cn2cncn2)(c2ccc(Cl)cc2Cl)O1 (centres undefined),.,.,.,3.6%,.,.
COc1ccc(CNC(=O)c2sc(=O)n(Cc3ccc(C)cc3)c2C)cc1OC,-3.2,-24.7,?,.,16.4µM*,-7.3
CC(Cc1ccccc1)NC(=O)/C=C/c1ccc(Cl)cc1 (centres undefined),6.1,-54.3*,?,-0.6%,?,11.7
Clc1ccc(COC(Cn2ccnc2)c2ccc(Cl)cc2Cl)c(Cl)c1 (centres undefined),4.0,?,18.4µM*!,10.8%,14.6µM*,-5.8
O=c1c(O)c(-c2ccc(O)c(O)c2)oc2c(O)c(O)cc(O)c12,.,.,18.4µM*,-6.8%[56.1 µM],?,.
CCCCOC(=O)N(C)SN(C)C(=O)Oc1cccc2c1OC(C)(C)C2,.,.,.,-4.3%,.,.
CCC(=O)Nc1ccc(C(=O)OCc2ccccc2Cl)cc1,0.0,0.9,?,-2.8%,?,-7.2
COC(=O)C1=C(c2ccccc2OCc2ccccc2)C[C@@H]2CC[C@H]1N2C(=O)NCc1ccc(OC)c(OC)c1,?,-7.9,16.4µM*,2.8%,20.6µM*,-17.5
COC(=O)c1c(C)n(Cc2ccccc2)c2ccc(O)cc12,3.2,44.7,-24.3%,3.0%,-13.9%,0.4
Cc1cc(NC(=O)CCl)nn1C,8.2,-101.5*,23.1µM*,3.7%,14.6µM*,-13.0
Cc1ccc([C@H]2C[C@@H](n3cc(C4CC4)nn3)[C@H](O)CN2Cc2cccs2)cc1,1.8,2.9,-29.0%,.,-20.5%,6.7
SMILES,Six1-Eya2 inh,IL-1B inflam inh,TDP1 cell CPT,TDP1 block,TDP1 cell noCPT,CtBP-E1A inh
CC(C)(C)C(=O)N1Cc2ccccc2-n2nncc2C1,3.4,-10.3,?,.,-28.1%,1.9
CCN1C[C@]2(CO)CC[C@H](OC)[C@@]34C5C[C@H]6[C@H](OC)C5[C@](O)(C[C@H]6OC)[C@@H](C(OC)C23)[C@@H]14 (some centres undefined),0.0,12.2,2.0%,.,-20.1%,-1.7
CCC1C(=O)OCC1Cc1cncn1C (centres undefined),.,.,6.5%,12.4%[56.1 µM],-6.2%,.
ClCCN(CCCl)c1ccc(C2=NCCc3ccccc32)cc1,-13.3,-78.0*,23.1µM*,.,?,-9.6
COc1ccccc1C(=O)Nc1ccc2nc(SCC(=O)N3CCCc4ccccc43)sc2c1,.,.,5.17µM*,2.6%,2.91µM*,.
COc1cc2c(cc1OC)-c1c(O)c(OC)cc3c1[C@H](C2)N(C)CC3,.,.,?,-1.0%[56.1 µM],23.7µM*,.
CCc1cc(-c2nnn(CCC3COCCO3)c2CC)cc(CC)c1-c1cn(Cc2ccc3ccccc3c2)nn1 (centres undefined),-4.5,3.6,20.6µM*,.,8.2µM*,-6.5
CCOP(=O)(OCC)C(Nc1cc(Cl)cc(Cl)c1)c1cccc(O)c1 (centres undefined),5.6,?,?,3.5%,?,8.2
CNC(=O)Oc1ccc2c(c1)[C@]1(C)CCN(C)[C@@H]1N2C,-2.3,-11.7,-1.7%,0.0%,?,4.1
O=C(CCNC(=O)N1C[C@H]2C[C@@H](C1)c1cccc(=O)n1C2)Nc1cccc(Cl)c1,2.7,-6.6,2.5%,.,2.9%,7.0
CCC(C)C1NC(=O)C(NC(=O)C(CC(C)C)N(C)C(=O)C2CCCN2C(=O)C(C)O)C(C)OC(=O)C(Cc2ccc(OC)cc2)N(C)C(=O)C2CCCN2C(=O)C(CC(C)C)NC(=O)[C@H](C)C(=O)[C@H](C(C)C)OC(=O)CC1O (some centres undefined),-4.7,-100.4*,0.0366µM*,.,0.0291µM*,5.9
NC(Cc1ccc(F)cc1)c1csc(Nc2ccccn2)n1 (centres undefined),-85.5*,-50.7*,?,.,16.4µM*,-91.2*
Cc1ccc(-n2c(/C=C/c3ccc(Br)s3)nc3ccccc3c2=O)cc1,.,.,23.1µM*,10.4%,20.6µM*,.
CC(O)(CS(=O)(=O)c1cccc(C(F)(F)F)c1)C(=O)Nc1cccc(C(F)(F)F)c1 (centres undefined),-2.1,-4.6,?,-2.0%,?,1.6
CC(=O)O[C@@H]1CC[C@]2(C)C3CC[C@]4(C)C(=O)[C@H](O)CC4C3[C@@H](OC(C)=O)C[C@H]2C1 (some centres undefined),8.2,-2.1,?,-0.1%,?,2.9
CC[C@@]1(O)C(=O)OCc2c1cc1n(c2=O)Cc2cc3c(NC(=O)CN)cccc3nc2-1,-0.8,?,0.231µM*,6.2%,0.411µM*,-1.0

# Assay outcomes as filed in PubChem BioAssay.
